SMILES strings stand for the structures. The source made the active and inactive calls. The rule behind the calls is not given here.

Sequence of Pantothenate synthetase (Mycobacterium tuberculosis (strain ATCC 25618 / H37Rv)) (P9WIL5 whole entry, looked up): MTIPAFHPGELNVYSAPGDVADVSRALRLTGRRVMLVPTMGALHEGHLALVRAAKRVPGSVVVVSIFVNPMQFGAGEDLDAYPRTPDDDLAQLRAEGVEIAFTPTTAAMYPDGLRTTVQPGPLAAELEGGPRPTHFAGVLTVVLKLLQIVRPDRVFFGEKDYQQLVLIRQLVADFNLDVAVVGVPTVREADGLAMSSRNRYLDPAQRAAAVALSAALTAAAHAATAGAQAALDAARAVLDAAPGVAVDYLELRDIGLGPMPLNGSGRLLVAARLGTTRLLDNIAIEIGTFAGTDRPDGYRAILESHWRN

The assay addresses Pantothenate synthetase (Mycobacterium tuberculosis (strain ATCC 25618 / H37Rv)) (UniProt P9WIL5). Description: Recombinant Mtb pantothenate synthetase (PanC) inhibitors, coupled enzyme, confirmatory (AID 375).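 Note: 0% = full reaction with vehicle and 100% = no enzyme background.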 Particulars: coupled enzyme assay; at 10 µM, stronger effect = higher value.
As to `CCC(=O)OCCn1c(=O)c2cc3c(=O)n(CCOC(=O)CC)c(=O)c3cc2c1=O`, the inhibition – broadly, the share of the control response that was lost under treatment – was 0% (inactive).
Turning to `Cc1ccc(-c2nc(=S)c3c(n2Cc2ccco2)CCCC3)cc1`, the inhibition was 0% (inactive).
Turning to `O=C(CCc1ccccc1)Nc1ccncc1`, the inhibition is 0% (inactive).
With `CC(C)Oc1ccc(-c2nn(-c3ccccc3)cc2/C=c2\sc3ncnn3c2=O)cc1`, the inhibition is 0% (inactive).
For `CC(=O)Nc1ccccc1OCc1nnc(-c2cccs2)o1`, the inhibition was 0% (inactive).
As for `CCSc1nc2c(c(=O)n(C)c(=O)n2C)n1Cc1ccc(Cl)cc1`, the inhibition was 4% (inactive).
As for `CCCc1cc(-n2ccnc2)n2c(nc3ccccc32)c1C#N`, the inhibition is 0% (inactive).
For the compound `Cn1c(-n2c(-c3ccco3)nc3ccccc3c2=O)nc2ccccc21`, the inhibition was 2% (inactive).
In the case of `Cc1c(NC(=O)c2ccc(Br)o2)c(=O)n(-c2ccccc2)n1C`, the inhibition was 0% (inactive).
On to `Cc1cc(N)n2nc(-c3ccccc3)cc2n1`, for which the inhibition was 0% (inactive).
Turning to `COc1cccc(-c2cc3nc4c(c(N5CCC6(CC5)OCCO6)n3n2)CCCC4)c1`, the inhibition is 0% (inactive).
As to `COc1ccc(-n2cnnc2SCCC#N)cc1`, the inhibition was 0% (inactive).
With `CCCS(=O)(=O)N1CCCC(C(=O)N2CCC(Cc3ccccc3)CC2)C1` (centres undefined), the inhibition is 0% (inactive).
On to `Cn1c(=O)c2c(nc(SCC(=O)N3CCCc4ccccc43)n2C)n(C)c1=O`, for which the inhibition is 1% (inactive).
Regarding `CCOC(=O)c1ccccc1NC(=O)c1cccnc1`, the inhibition is 0% (inactive).
With `CCOc1ccccc1NC(=O)CN(c1ccc(C)cc1)S(=O)(=O)c1c(C)noc1C`, the inhibition was 9% (inactive).
In the case of `O=C(COc1ccc(F)cc1Br)N1CCc2ccccc21`, the inhibition was 10% (inactive).
As to `CCC(C)n1[nH]c(=O)c2c(C)cc(C)nc21` (centres undefined), the inhibition was 0% (inactive).
As to `COc1cc(OC)c(-c2nn3c(C4CCCCC4)nnc3s2)cc1OC`, the inhibition is 0% (inactive).
With `Cc1cc(C)c2c(n1)nn1c(N3CCN(c4ccccc4C)CC3)cc(C)nc21`, the inhibition was 4% (inactive).
Consider `Cc1c(C(=O)N2CCCC2)sc(NC(=O)c2cccs2)c1C#N`, for which the inhibition was 0% (inactive).
As to `CCN(CC)CCNC(=O)c1cc(S(C)(=O)=O)ccc1OC`, the inhibition is 0% (inactive).
Take `Cc1ccc(S(=O)(=O)N2CCC(C(=O)NCCN3CCCCCC3)CC2)cc1`: the inhibition was 0% (inactive).
Then `N#CCCCCn1c(-c2cncs2)nc2ccccc21`, with 0% (inactive).
